# Inconclusive results are not listed. A call without a number means that no potency is given here. The source made the active and inactive calls. Calls come from the whole dose curve; as a rule, active = well fitted curve in the direction sought with a large enough effect; inconclusive = small, poorly fitted or top-dose-only effect, or another doubt; inactive = no such curve, though single readings can be large; an effect the other way counts as inactive or inconclusive.
# Biological target: Glucagon-like peptide 1 receptor (Homo sapiens) (UniProt P43220)
# Assay: qHTS of GLP-1 Receptor Agonists: LOPAC Validation (AID 624148);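 note: higher luminescence signal means agonism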
# Conditions: GLP-1R agonist cell assay; series mostly up to 46.1 µM
# Method in brief: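 HEK293 cells stably co-expressing GLP-1R and a cAMP-responsive luciferase reporter, plated 12 hours before compound, then incubated 4-6 hr at 37 deg C. Luminescence read 12 min after detection reagent.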
# Chain of Glucagon-like peptide 1 receptor (Homo sapiens) (P43220 whole entry, looked up): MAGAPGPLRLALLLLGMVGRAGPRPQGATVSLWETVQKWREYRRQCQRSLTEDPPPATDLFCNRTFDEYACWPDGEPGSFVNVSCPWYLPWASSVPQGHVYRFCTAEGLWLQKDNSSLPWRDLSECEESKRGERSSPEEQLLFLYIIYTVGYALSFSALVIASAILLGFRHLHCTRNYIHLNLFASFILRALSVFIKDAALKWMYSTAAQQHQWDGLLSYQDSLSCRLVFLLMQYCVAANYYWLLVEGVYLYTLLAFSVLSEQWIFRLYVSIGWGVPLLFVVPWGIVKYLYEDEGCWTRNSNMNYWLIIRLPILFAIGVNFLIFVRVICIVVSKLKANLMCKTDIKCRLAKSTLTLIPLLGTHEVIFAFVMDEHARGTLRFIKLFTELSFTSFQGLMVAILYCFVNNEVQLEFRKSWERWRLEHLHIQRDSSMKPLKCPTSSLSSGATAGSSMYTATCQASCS
row,SMILES,outcome
1,CCn1cnc2c(Nc3cccc(Cl)c3)nc(N[C@@H]3CCCC[C@@H]3N)nc21,inactive
2,CCCN1CCc2cccc3c2[C@H]1Cc1ccc(O)c(O)c1-3,inactive
3,C[C@H](N)CN1CCc2ccc(Br)cc21,inactive
4,CCCn1c(=O)c2[nH]c(C3CCCC3)nc2n(CCCOC(=O)c2ccc(S(=O)(=O)F)cc2)c1=O,inactive
5,CCCN1CC[C@@H]2c3cc(O)ccc3CC[C@@H]21,inactive
6,c1ccc2c(N3CCNCC3)cccc2c1,inactive
7,CCCN1CCC[C@@H](c2cccc(O)c2)C1,inactive
8,NC(C(=O)O)c1cc(=O)[nH]o1 (centres undefined),inactive
9,CCCCCCCCCCCCCC(=O)O[C@@H]1[C@@H](C)[C@@]2(O)[C@@H](C=C(CO)C[C@@]3(O)C(=O)C(C)=C[C@@H]23)C2C(C)(C)[C@@]21OC(C)=O (some centres undefined),inactive
10,CCCN(CCC)[C@H]1CCc2c(F)ccc(O)c2C1,inactive
11,COc1ccc2c(c1)/C(=C/c1cnc[nH]1)C(=O)N2,inactive
12,NC(Cc1ccc(N(CCCl)CCCl)cc1)C(=O)O (centres undefined),inactive
13,CC(C)(C)c1cc(C=C(C#N)C#N)cc(C(C)(C)C)c1O,inactive
14,CCOC(=O)c1ncn2c1[C@@H]1CCCN1C(=O)c1cc(OC)ccc1-2,inactive
15,N#C/C(=C/c1ccc(O)c(O)c1)C(N)=S,inactive
16,CCCN(CCC)[C@@H]1CCc2cccc(O)c2C1,inactive
17,CN1CCc2cc(O)cc3c2[C@H]1Cc1ccc(O)c(O)c1-3,inactive
18,C[N+]1(C)CCOC(O)(c2ccc(-c3ccc(C4(O)C[N+](C)(C)CCO4)cc3)cc2)C1 (centres undefined),inactive
19,CCCC[N+]1(C)C2CC(OC(=O)[C@H](CO)c3ccccc3)CC1C1OC12 (some centres undefined),inactive
20,CN1C2CCC1CC(OC(c1ccccc1)c1ccccc1N)C2 (centres undefined),inactive

# System: not listed separately
# Assay: qHTS of Nrf2 Activators: LOPAC Validation (AID 624149)
# Conditions: Nrf2/ARE reporter cell assay; series mostly up to 46.1 µM
# Method in brief: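 Following overnight seeding in 5% FBS OPTI-MEM, AREc32_Fluc cells receive compounds for a 24 hr incubation at 37 deg C with 5% CO2. Steady-Glo is added, and after 30 min at RT luminescence is recorded.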
row,SMILES,Potency
1,CC(C)(O)[C@@H]1C2OC(=O)[C@@H]1[C@]1(O)C[C@H]3O[C@]34C(=O)O[C@H]2[C@]14C (tested in a mixture with another compound),inactive
2,CCn1cnc2c(Nc3cccc(Cl)c3)nc(N[C@@H]3CCCC[C@@H]3N)nc21,inactive
3,NC(=O)COc1c(F)cc(SCCNS(=O)(=O)c2ccccc2)cc1F,inactive
4,CCCN1CCc2cccc3c2[C@H]1Cc1ccc(O)c(O)c1-3,inactive
5,C=CCN1C[C@@H](C)N([C@H](c2ccc(C(=O)N(CC)CC)cc2)c2cccc(OC)c2)C[C@@H]1C,inactive
6,C[C@H](N)CN1CCc2ccc(Br)cc21,inactive
7,CCCN(CCC)CCc1c[nH]c2ccc(C(N)=O)cc12,inactive
8,CCCn1c(=O)c2[nH]c(C3CCCC3)nc2n(CCCOC(=O)c2ccc(S(=O)(=O)F)cc2)c1=O,inactive
9,Clc1cc(I)cc(Cl)c1NC1=NCCN1,inactive
10,CCCN1CC[C@@H]2c3cc(O)ccc3CC[C@@H]21,inactive
11,c1ccc2c(N3CCNCC3)cccc2c1,inactive
12,CCCN1CCC[C@@H](c2cccc(O)c2)C1,inactive
13,N=C(N)c1ccc(CS(=O)(=O)F)cc1,inactive
14,NCCc1ccc(S(=O)(=O)F)cc1,inactive
15,NC(C(=O)O)c1cc(=O)[nH]o1 (centres undefined),inactive
16,CCCCCCCCCCCCCC(=O)O[C@@H]1[C@@H](C)[C@@]2(O)[C@@H](C=C(CO)C[C@@]3(O)C(=O)C(C)=C[C@@H]23)C2C(C)(C)[C@@]21OC(C)=O (some centres undefined),inactive
17,CCCN(CCC)[C@H]1CCc2c(F)ccc(O)c2C1,inactive
18,COc1ccc2c(c1)/C(=C/c1cnc[nH]1)C(=O)N2,inactive
19,NC(Cc1ccc(N(CCCl)CCCl)cc1)C(=O)O (centres undefined),inactive
20,O=[N+]([O-])/C=C/c1ccc2c(c1)OCO2,inactive
21,CC(C)(C)c1cc(C=C(C#N)C#N)cc(C(C)(C)C)c1O,inactive
22,CCOC(=O)c1ncn2c1[C@@H]1CCCN1C(=O)c1cc(OC)ccc1-2,inactive
23,N[C@@H](Cn1ccc(=O)[nH]c1=O)C(=O)O,inactive
24,CCCN(CCC)CCc1ccc(O)c(O)c1,inactive
25,N#C/C(=C/c1ccc(O)c(O)c1)C(N)=S,inactive
26,C[C@@H]1O[C@@H](O[C@H]2C[C@@H](O)[C@]3(CO)[C@@H]4C(CC[C@]3(O)C2)[C@@]2(O)CC[C@H]([C@@H]3COC(=O)C3)[C@@]2(C)C[C@H]4O)[C@H](O)[C@H](O)[C@H]1O (some centres undefined),inactive
27,CCCN(CCC)[C@@H]1CCc2cccc(O)c2C1,inactive
28,C=CCN1CCc2cccc3c2[C@H]1Cc1ccc(O)c(O)c1-3,inactive
29,OCc1cnc[nH]1,inactive
